Several values for one entry are separate records, joined by “and”; a condition that tells them apart may be missing. Equal entries are not always repeated. Activity calls are given as the source filed them. Rule as the data show it: active = inhibition above about 80%; inactive = the rest.
experiment: LFS_MB_2R medulloblastoma cell growth inhibition, synergistic combos for chromothripsis tumors, cisplatin combos (AID 1671457); conditions: LFS_MB_2R medulloblastoma cells, at 0.5 µM, stronger effect = higher value;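 also: cells exposed to compound for four days before readout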

Q: Which inhibition does the source give for `COc1ccccc1S(=O)(=O)Nc1ccc2c(c1)CN(C)C(=O)N2` here?
A: -17.7% (inactive)

Q: With `Cc1cc(C#N)cc(C)c1Oc1nc(Nc2ccc(C#N)cc2)nc(N)c1Br` as the compound, how does the inhibition read?
A: -10.7% (inactive)

Q: Which inhibition does the source give for `Nc1ncn(C2OC(CO)C(O)C2O)c(=O)n1` (stereo not drawn) here?
A: -0.31% (inactive)

Q: With `Cc1cc(C)c(Nc2ccnc(Nc3ccc(C#N)cc3)n2)c(C)c1` as the compound, how does the inhibition read?
A: -18.5% (inactive)

Q: For `COc1ccc(CC(N)C(=O)NC2C(CO)OC(n3cnc4c(N(C)C)ncnc43)C2O)cc1` (stereo not drawn), which inhibition is on record?
A: 29.8% (inactive) and 56.9% (inactive)

Q: With `O=c1ccn(C2OC(CO)C(O)C2O)c(=O)[nH]1` (stereo not drawn) as the compound, how does the inhibition read?
A: 6.19% (inactive) and -21.5% (inactive)

Q: For `CC=C1NC(=O)C2CSSCCC=CC(CC(=O)NC(C(C)C)C(=O)N2)OC(=O)C(C(C)C)NC1=O` (stereo not drawn), which inhibition is on record?
A: 88.5% (active) and 90.2% (active)

Q: For `CN(C)CC(=O)Nc1ccc2[nH]c(=O)c3ccccc3c2c1`, which inhibition is on record?
A: -1.17% (inactive) and -17.8% (inactive) and -26.4% (inactive)

Q: For `CC1OC(n2cc(F)c(=O)[nH]c2=O)C(O)C1O` (stereo not drawn), which inhibition is on record?
A: -17.7% (inactive)

Q: For `Nc1ccn(C2OC(CO)C(O)C2(F)F)c(=O)n1` (stereo not drawn), which inhibition is on record?
A: -9.87% (inactive) and -8.63% (inactive) and -0.27% (inactive)

Q: With `Cc1cn(C2CC(N=[N+]=[N-])C(CO)O2)c(=O)[nH]c1=O` (stereo not drawn) as the compound, how does the inhibition read?
A: 3.25% (inactive) and -11.1% (inactive)

Q: With `CC(C=CC(=O)NO)=CC(C)C(=O)c1ccc(N(C)C)cc1` (stereo not drawn) as the compound, how does the inhibition read?
A: 78.3% (inactive)

Q: Which inhibition does the source give for `NC(=S)NN=Cc1ncccc1N` here?
A: -23.1% (inactive)

Q: With `CC(C)(C#N)c1ccc(N2C(=O)OCc3cnc4ccc(-c5cnc6ccccc6c5)cc4c32)cc1` as the compound, how does the inhibition read?
A: -11.6% (inactive)

Q: Which inhibition does the source give for `CC1CN(c2c(F)c(N)c3c(=O)c(C(=O)O)cn(C4CC4)c3c2F)CC(C)N1` (stereo not drawn) here?
A: -6.3% (inactive)

Q: Which inhibition does the source give for `CCCCN(Cc1ccc(C(=O)NO)cc1)C(=O)Nc1ccccc1` here?
A: -2.85% (inactive) and 5.34% (inactive)

Q: Which inhibition does the source give for `O=c1[nH]cnc2c1ncn2C1OC(CO)C(O)C1O` (stereo not drawn) here?
A: -25.5% (inactive) and -18.4% (inactive)

Q: For `Cc1cc(C=CC#N)cc(C)c1Nc1ccnc(Nc2ccc(C#N)cc2)n1`, which inhibition is on record?
A: -13.3% (inactive)

Q: For `CC(Oc1cc(-c2cnn(C3CCNCC3)c2)cnc1N)c1c(Cl)ccc(F)c1Cl` (stereo not drawn), which inhibition is on record?
A: -6.87% (inactive)

Q: With `O=C(O)c1cc2cccc([N+](=O)[O-])c2[nH]1` as the compound, how does the inhibition read?
A: -32% (inactive)

Q: With `O=c1[nH]c(=O)n(C2CC(O)C(CO)O2)cc1I` (stereo not drawn) as the compound, how does the inhibition read?
A: -2.58% (inactive)

same assay, conditions: LFS_MB_2R medulloblastoma cells, measured here: combination with cisplatin, at 0.5 µM, stronger effect = higher value

Q: For `COc1ccccc1S(=O)(=O)Nc1ccc2c(c1)CN(C)C(=O)N2`, which inhibition is on record?
A: -4.41%

Q: For `Cc1cc(C#N)cc(C)c1Oc1nc(Nc2ccc(C#N)cc2)nc(N)c1Br`, which inhibition is on record?
A: -24.9%

Q: For `Nc1ncn(C2OC(CO)C(O)C2O)c(=O)n1` (stereo not drawn), which inhibition is on record?
A: -2.9%

Q: Which inhibition does the source give for `Cc1cc(C)c(Nc2ccnc(Nc3ccc(C#N)cc3)n2)c(C)c1` here?
A: -29.8%

Q: With `COc1ccc(CC(N)C(=O)NC2C(CO)OC(n3cnc4c(N(C)C)ncnc43)C2O)cc1` (stereo not drawn) as the compound, how does the inhibition read?
A: 55.5% and 77.6%

Q: Which inhibition does the source give for `O=c1ccn(C2OC(CO)C(O)C2O)c(=O)[nH]1` (stereo not drawn) here?
A: 9.72% and -11.9%

Q: For `CC=C1NC(=O)C2CSSCCC=CC(CC(=O)NC(C(C)C)C(=O)N2)OC(=O)C(C(C)C)NC1=O` (stereo not drawn), which inhibition is on record?
A: 99.4% and 104%

Q: Which inhibition does the source give for `CN(C)CC(=O)Nc1ccc2[nH]c(=O)c3ccccc3c2c1` here?
A: -1.41% and -14.7% and -24.5%

Q: For `CC1OC(n2cc(F)c(=O)[nH]c2=O)C(O)C1O` (stereo not drawn), which inhibition is on record?
A: -12.9%

Q: Which inhibition does the source give for `Nc1ccn(C2OC(CO)C(O)C2(F)F)c(=O)n1` (stereo not drawn) here?
A: 22.8% and 20.6% and 41.7%

Q: Which inhibition does the source give for `Cc1cn(C2CC(N=[N+]=[N-])C(CO)O2)c(=O)[nH]c1=O` (stereo not drawn) here?
A: -9.8% and -20.4%

Q: With `CC(C=CC(=O)NO)=CC(C)C(=O)c1ccc(N(C)C)cc1` (stereo not drawn) as the compound, how does the inhibition read?
A: 92.3%

Q: Which inhibition does the source give for `NC(=S)NN=Cc1ncccc1N` here?
A: -11.4%

Q: With `CC(C)(C#N)c1ccc(N2C(=O)OCc3cnc4ccc(-c5cnc6ccccc6c5)cc4c32)cc1` as the compound, how does the inhibition read?
A: -16.8%

Q: Which inhibition does the source give for `CC1CN(c2c(F)c(N)c3c(=O)c(C(=O)O)cn(C4CC4)c3c2F)CC(C)N1` (stereo not drawn) here?
A: -7.26%

Q: With `CCCCN(Cc1ccc(C(=O)NO)cc1)C(=O)Nc1ccccc1` as the compound, how does the inhibition read?
A: 10.6% and 13.6%

Q: For `O=c1[nH]cnc2c1ncn2C1OC(CO)C(O)C1O` (stereo not drawn), which inhibition is on record?
A: -31.3% and -25.6%

Q: For `Cc1cc(C=CC#N)cc(C)c1Nc1ccnc(Nc2ccc(C#N)cc2)n1`, which inhibition is on record?
A: -13.5%

Q: For `CC(Oc1cc(-c2cnn(C3CCNCC3)c2)cnc1N)c1c(Cl)ccc(F)c1Cl` (stereo not drawn), which inhibition is on record?
A: -10.6%

Q: With `O=C(O)c1cc2cccc([N+](=O)[O-])c2[nH]1` as the compound, how does the inhibition read?
A: -28.5%

Q: For `O=c1[nH]c(=O)n(C2CC(O)C(CO)O2)cc1I` (stereo not drawn), which inhibition is on record?
A: 4.62%

same assay, conditions: LFS_MB_2R medulloblastoma cells, measured here: combination with cisplatin, at 5 µM, stronger effect = higher value

Q: Which inhibition does the source give for `COc1ccccc1S(=O)(=O)Nc1ccc2c(c1)CN(C)C(=O)N2` here?
A: 24.4%

Q: Which inhibition does the source give for `Cc1cc(C#N)cc(C)c1Oc1nc(Nc2ccc(C#N)cc2)nc(N)c1Br` here?
A: -73.7%

Q: Which inhibition does the source give for `Nc1ncn(C2OC(CO)C(O)C2O)c(=O)n1` (stereo not drawn) here?
A: 21.8%

Q: For `Cc1cc(C)c(Nc2ccnc(Nc3ccc(C#N)cc3)n2)c(C)c1`, which inhibition is on record?
A: -25.8%

Q: With `COc1ccc(CC(N)C(=O)NC2C(CO)OC(n3cnc4c(N(C)C)ncnc43)C2O)cc1` (stereo not drawn) as the compound, how does the inhibition read?
A: 108% and 104%

Q: For `O=c1ccn(C2OC(CO)C(O)C2O)c(=O)[nH]1` (stereo not drawn), which inhibition is on record?
A: 14.1% and -81.5%

Q: Which inhibition does the source give for `CC=C1NC(=O)C2CSSCCC=CC(CC(=O)NC(C(C)C)C(=O)N2)OC(=O)C(C(C)C)NC1=O` (stereo not drawn) here?
A: 102% and 106%

Q: Which inhibition does the source give for `CN(C)CC(=O)Nc1ccc2[nH]c(=O)c3ccccc3c2c1` here?
A: -64% and -69.6% and -24.6%

Q: For `CC1OC(n2cc(F)c(=O)[nH]c2=O)C(O)C1O` (stereo not drawn), which inhibition is on record?
A: -95.4%

Q: For `Nc1ccn(C2OC(CO)C(O)C2(F)F)c(=O)n1` (stereo not drawn), which inhibition is on record?
A: 40.3% and 52.4% and 57.5%

Q: With `Cc1cn(C2CC(N=[N+]=[N-])C(CO)O2)c(=O)[nH]c1=O` (stereo not drawn) as the compound, how does the inhibition read?
A: -113% and -20.1%

Q: Which inhibition does the source give for `CC(C=CC(=O)NO)=CC(C)C(=O)c1ccc(N(C)C)cc1` (stereo not drawn) here?
A: 103%

Q: Which inhibition does the source give for `NC(=S)NN=Cc1ncccc1N` here?
A: -13.5%

Q: Which inhibition does the source give for `CC(C)(C#N)c1ccc(N2C(=O)OCc3cnc4ccc(-c5cnc6ccccc6c5)cc4c32)cc1` here?
A: -39.1%

Q: For `CC1CN(c2c(F)c(N)c3c(=O)c(C(=O)O)cn(C4CC4)c3c2F)CC(C)N1` (stereo not drawn), which inhibition is on record?
A: 2.01%

Q: Which inhibition does the source give for `CCCCN(Cc1ccc(C(=O)NO)cc1)C(=O)Nc1ccccc1` here?
A: 66.3% and 45%

Q: Which inhibition does the source give for `O=c1[nH]cnc2c1ncn2C1OC(CO)C(O)C1O` (stereo not drawn) here?
A: -22.2% and -17.4%

Q: With `Cc1cc(C=CC#N)cc(C)c1Nc1ccnc(Nc2ccc(C#N)cc2)n1` as the compound, how does the inhibition read?
A: -51.8%

Q: For `CC(Oc1cc(-c2cnn(C3CCNCC3)c2)cnc1N)c1c(Cl)ccc(F)c1Cl` (stereo not drawn), which inhibition is on record?
A: 26.8%

Q: Which inhibition does the source give for `O=C(O)c1cc2cccc([N+](=O)[O-])c2[nH]1` here?
A: -29.3%

Q: Which inhibition does the source give for `O=c1[nH]c(=O)n(C2CC(O)C(CO)O2)cc1I` (stereo not drawn) here?
A: -3.61%
